Here are results for four compounds from PubChem BioAssay (EPA / NIEHS).

Settings in all cases: mRNA level, 48 h; actives raise or lower the signal
Read-out in experiment [1]: Cytochrome P450 7A1 (Homo sapiens) (UniProt P22680)
Nature of the experiment: LTEA_HepaRG_CYP7A1: Life Technologies and Expression Analysis (LTEA) Assay for Cytochrome P450 7A1 (CYP7A1) using HepaRG (AID 2283496). The method, boiled down:
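HepaRG cells plated 48 h, then switched to serum-free induction medium and exposed in duplicate for 48 h to 8-point half-log series from 100 uM in 0.5% DMSO. CYP7A1 mRNA by qRT-PCR (TaqMan), normalized to ACTB/GAPDH/POLR2A; bidirectional fit versus DMSO.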

Read-out in experiment [2]: Glutathione S-Transferase (GSTA2), GSTA2 (gene 2939)
Put plainly: LTEA_HepaRG_GSTA2: Life Technologies and Expression Analysis (LTEA) Assay for Glutathione S-Transferase (GSTA2) using HepaRG (AID 2283497). A digest of the protocol: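 Human HepaRG cells, plated 48 h, then exposed in serum-free induction medium for 48 h to eight half-log concentrations up to 100 uM in 0.5% DMSO, duplicate. GSTA2 mRNA by qRT-PCR, normalized to ACTB/GAPDH/POLR2A; bidirectional fit versus DMSO.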

Read-out in experiment [3]: growth arrest and DNA damage 45 (GADD45G), GADD45G (gene 10912)
Put plainly: LTEA_HepaRG_GADD45G: Life Technologies and Expression Analysis (LTEA) Assay for growth arrest and DNA damage 45 (GADD45G) using HepaRG (AID 2283499). The method, boiled down:
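Differentiated human HepaRG cells in serum-free induction medium were exposed for 48 h to 8 half-log concentrations up to 100 uM in 0.5% DMSO, in duplicate. GADD45G mRNA was measured by TaqMan qRT-PCR, normalised to ACTB, GAPDH and POLR2A, and fitted bidirectionally against DMSO.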

Read-out in experiment [4]: Glutamate-cysteine ligase regulatory (GCLM), GCLM (gene 2730)
Put plainly: LTEA_HepaRG_GCLM: Life Technologies and Expression Analysis (LTEA) Assay for Glutamate-cysteine ligase regulatory (GCLM) using HepaRG (AID 2283500). The method, boiled down:
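Differentiated HepaRG cells exposed 48 h in serum-free induction medium to eight half-log concentrations up to 100 uM (0.5% DMSO). GCLM mRNA by TaqMan qRT-PCR, normalized to ACTB, GAPDH and POLR2A; bidirectional fit versus DMSO.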

Read-out in experiment [5]: Heat shock 70 kDa protein 1 (HSPA1A), gene 3303
Put plainly: LTEA_HepaRG_HSPA1A: Life Technologies and Expression Analysis (LTEA) Assay for Heat shock 70 kDa protein 1 (HSPA1A) using HepaRG (AID 2283502). The method, boiled down:
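Human HepaRG cells in serum-free induction medium were exposed in duplicate for 48 h to 8 half-log concentrations, highest 100 uM, in 0.5% DMSO. HSPA1A mRNA read by TaqMan qRT-PCR, normalized to ACTB, GAPDH, POLR2A, fitted bidirectionally against DMSO.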

Read-out in experiment [6]: Hypoxia-inducible factor 1-alpha (Homo sapiens) (UniProt Q16665)
Put plainly: LTEA_HepaRG_HIF1A: Life Technologies and Expression Analysis (LTEA) Assay for Hypoxia-inducible factor 1 (HIF1A) Trancription factor using HepaRG (AID 2283503). A digest of the protocol:
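Differentiated HepaRG cells in serum-free induction medium exposed 48 h, in duplicate, to 8-point half-log series from 100 uM in 0.5% DMSO. HIF1A mRNA measured by TaqMan qRT-PCR, normalized to ACTB/GAPDH/POLR2A, fitted bidirectionally versus DMSO.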

Read-out in experiment [7]: 3-Hydroxy-3-Methylglutaryl-CoA Synthase 2 (HMGCS2), HMGCS2 (gene 3158)
Nature of the experiment: LTEA_HepaRG_HMGCS2: Life Technologies and Expression Analysis (LTEA) Assay for 3-Hydroxy-3-Methylglutaryl-CoA Synthase 2 (HMGCS2) using HepaRG (AID 2283504). The method, boiled down: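 Differentiated human HepaRG cells were exposed in duplicate for 48 h in serum-free induction medium to eight concentrations (top 100 uM, half-log steps, 0.5% DMSO). HMGCS2 mRNA was quantified by TaqMan qRT-PCR, normalised to ACTB, GAPDH and POLR2A, then fitted bidirectionally against DMSO.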

Read-out in a further experiment: HGF (gene 3082)
Nature of the experiment: LTEA_HepaRG_HGF: Life Technologies and Expression Analysis (LTEA) Assay for Hepatocyte Growth Facto (HGF) using HepaRG (AID 2283505). The method, boiled down:
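Differentiated human HepaRG cells in serum-free induction medium were exposed in duplicate for 48 h to eight concentrations (top 100 uM, half-log steps, 0.5% DMSO). HGF mRNA was quantified by qRT-PCR, normalized to ACTB, GAPDH and POLR2A.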

Read-out in experiment [8]: Insulin Like Growth Factor 1 (IGF1), IGF1 (gene 3479)
Nature of the experiment: LTEA_HepaRG_IGF1: Life Technologies and Expression Analysis (LTEA) Assay for Insulin Like Growth Factor 1 (IGF1) using HepaRG (AID 2283506). A digest of the protocol: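 Differentiated HepaRG cells in serum-free induction medium, exposed 48 h in duplicate to 8 half-log concentrations up to 100 uM in 0.5% DMSO. IGF1 mRNA by Fluidigm qRT-PCR, normalised to ACTB, GAPDH and POLR2A.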

Read-out in experiment [9]: Intercellular Adhesion Molecule 1 (ICAM1), ICAM1 (gene 3383)
Nature of the experiment: LTEA_HepaRG_ICAM1: Life Technologies and Expression Analysis (LTEA) Assay for Intercellular Adhesion Molecule 1 (ICAM1) using HepaRG (AID 2283507). A digest of the protocol: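 Differentiated HepaRG cells in serum-free induction medium were exposed in duplicate for 48 h to eight half-log concentrations up to 100 uM in 0.5% DMSO. Transcript levels were measured by qRT-PCR normalized to ACTB, GAPDH and POLR2A; bidirectional fits relative to DMSO.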

Read-out in experiment [10]: Insulin-like growth factor-binding protein 1 (IGFBP1), IGFBP1 (gene 3484)
Nature of the experiment: LTEA_HepaRG_IGFBP1: Life Technologies and Expression Analysis (LTEA) Assay for Insulin-like growth factor-binding protein 1 (IGFBP1) using HepaRG (AID 2283508). A digest of the protocol:
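Differentiated human HepaRG cells in serum-free induction medium were exposed in duplicate for 48 h to eight concentrations, top 100 uM with half-log dilutions, in 0.5% DMSO. Transcript levels came from qRT-PCR normalised to ACTB, GAPDH and POLR2A, fitted bidirectionally against DMSO.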

Read-out in experiment [11]: Interleukin 6 (IL6), IL6 (gene 3569)
Put plainly: LTEA_HepaRG_IL6: Life Technologies and Expression Analysis (LTEA) Assay for Interleukin 6 (IL6) using HepaRG (AID 2283509). The method, boiled down: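 Differentiated human HepaRG cells, plated 48 h then switched to serum-free induction medium, were exposed in duplicate for 48 h to eight half-log concentrations up to 100 uM in 0.5% DMSO. IL6 mRNA measured by qRT-PCR, normalized to ACTB/GAPDH/POLR2A.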

Read-out in experiment [12]: Interleukin 6 Receptor (IL6R), IL6R (gene 3570)
Put plainly: LTEA_HepaRG_IL6R: Life Technologies and Expression Analysis (LTEA) Assay for Interleukin 6 Receptor (IL6R) using HepaRG (AID 2283510). The method, boiled down: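 Differentiated HepaRG cells, plated 48 h, then exposed in duplicate for 48 h in serum-free induction medium to 8 half-log concentrations (top 100 uM, 0.5% DMSO). IL6R mRNA measured by TaqMan qRT-PCR, normalized to ACTB/GAPDH/POLR2A; bidirectional fit vs DMSO.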

Read-out in experiment [13]: Potassium channel subfamily K member 1 (KCNK1), KCNK1 (gene 3775)
Nature of the experiment: LTEA_HepaRG_KCNK1: Life Technologies and Expression Analysis (LTEA) Assay for Potassium channel subfamily K member 1 (KCNK1) using HepaRG (AID 2283511). A digest of the protocol:
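Differentiated human HepaRG cells in serum-free induction medium were exposed in duplicate for 48 h to 8 half-log concentrations up to 100 uM in 0.5% DMSO. KCNK1 mRNA was measured by TaqMan qRT-PCR, normalized to ACTB, GAPDH and POLR2A, and fitted bidirectionally versus DMSO.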

Read-out in experiment [14]: Keratin 19 (KRT19), KRT19 (gene 3880)
Put plainly: LTEA_HepaRG_KRT19: Life Technologies and Expression Analysis (LTEA) Assay for Keratin 19 (KRT19) using HepaRG (AID 2283512). The method, boiled down:
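Differentiated human HepaRG cells, plated 48 h, were exposed in duplicate for 48 h in serum-free induction medium to eight half-log concentrations up to 100 uM in 0.5% DMSO. KRT19 mRNA was quantified by qRT-PCR, normalized to ACTB, GAPDH and POLR2A, and fitted bidirectionally versus DMSO.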

Read-out in experiment [15]: JUN Transcription Factor, JUN (gene 3725)
Nature of the experiment: LTEA_HepaRG_JUN: Life Technologies and Expression Analysis (LTEA) Assay for JUN Transcription Factor using HepaRG (AID 2283513). The method, boiled down:
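HepaRG cells, 48 h post-plating, exposed 48 h in serum-free induction medium to 8-point half-log series (top 100 uM, 0.5% DMSO), duplicate; mRNA by qRT-PCR (TaqMan, Fluidigm), normalized to ACTB/GAPDH/POLR2A; bidirectional fit vs DMSO.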

Read-out in experiment [16]: Lipoprotein lipase (LPL), LPL (gene 4023)
Nature of the experiment: LTEA_HepaRG_LPL: Life Technologies and Expression Analysis (LTEA) Assay for Lipoprotein lipase (LPL) using HepaRG (AID 2283515). The method, boiled down:
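Differentiated human HepaRG cells in serum-free induction medium were exposed in duplicate for 48 h to eight half-log concentrations (top 100 uM) in 0.5% DMSO. LPL mRNA was quantified by TaqMan qRT-PCR, normalized to ACTB, GAPDH and POLR2A.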

Read-out in experiment [17]: Glutathione S-transferase M3 (GSTM3), GSTM3 (gene 2947)
Nature of the experiment: LTEA_HepaRG_GSTM3: Life Technologies and Expression Analysis (LTEA) Assay for Glutathione S-transferase M3 (GSTM3) using HepaRG (AID 2283501). A digest of the protocol: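 Differentiated HepaRG cells in serum-free induction medium were exposed in duplicate for 48 h to 8 half-log concentrations up to 100 uM in 0.5% DMSO. GSTM3 mRNA was measured by TaqMan qRT-PCR, normalized to ACTB/GAPDH/POLR2A, and fitted bidirectionally versus DMSO.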

Calls of active or inactive are those of the source. How the source made its calls: active means hit-call score of the fitted dose curve at least 0.9, where 1 is the maximum; inactive means score below 0.9.

Sequence of Hypoxia-inducible factor 1-alpha (Homo sapiens) (Q16665 whole entry, looked up): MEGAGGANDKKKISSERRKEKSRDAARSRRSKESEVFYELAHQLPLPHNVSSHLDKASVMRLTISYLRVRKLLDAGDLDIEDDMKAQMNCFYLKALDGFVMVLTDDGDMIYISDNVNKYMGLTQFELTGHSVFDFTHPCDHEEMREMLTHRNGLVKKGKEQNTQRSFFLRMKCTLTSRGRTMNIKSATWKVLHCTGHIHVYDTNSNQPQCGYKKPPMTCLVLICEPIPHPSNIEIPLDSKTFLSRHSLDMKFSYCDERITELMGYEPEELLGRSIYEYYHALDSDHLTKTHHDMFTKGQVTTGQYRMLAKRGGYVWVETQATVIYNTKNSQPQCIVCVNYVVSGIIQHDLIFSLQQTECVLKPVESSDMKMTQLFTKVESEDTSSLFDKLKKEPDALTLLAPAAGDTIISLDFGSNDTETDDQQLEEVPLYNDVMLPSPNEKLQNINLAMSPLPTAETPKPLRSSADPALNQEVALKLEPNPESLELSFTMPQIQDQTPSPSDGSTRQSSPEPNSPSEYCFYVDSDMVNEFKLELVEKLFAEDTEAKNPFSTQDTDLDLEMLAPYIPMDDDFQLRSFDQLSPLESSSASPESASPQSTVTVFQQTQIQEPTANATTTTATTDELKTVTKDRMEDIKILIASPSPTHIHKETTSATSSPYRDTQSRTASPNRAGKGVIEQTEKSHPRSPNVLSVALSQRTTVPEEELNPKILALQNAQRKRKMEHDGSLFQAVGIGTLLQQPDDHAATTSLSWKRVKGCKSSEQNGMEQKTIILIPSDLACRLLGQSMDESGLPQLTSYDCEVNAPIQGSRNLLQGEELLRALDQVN

One may read the AC50 as the concentration giving half of the maximal activity seen. `CCOC(=O)CC(SP(=O)(OC)OC)C(=O)OCC` (centres undefined): the concentration at half-maximal activity (AC50) in experiment [1] was 50 µM (active). Besides, the call in experiment [2], in experiment [3], in experiment [4], in experiment [5], in experiment [6] and in experiment [7] was inactive. Besides, the compound was called inactive (with HGF (gene 3082); in experiment [8]; in [9]; in experiment [10]; in experiment [11]; in experiment [12]). Moreover, the compound was called inactive in [13], in [14], in experiment [15] and in experiment [16].

Regarding `CCc1cccc(CC)c1N(COC)C(=O)CCl`, the outcome in [1], in experiment [2], in [3], in experiment [4], in experiment [17] and in experiment [5] was inactive. Also, the compound was called inactive (in experiment [6]; in experiment [7]; with HGF (gene 3082); in experiment [8]; in experiment [9]; in experiment [11]). Besides, the outcome in experiment [12], in experiment [13], in [14], in experiment [15] and in experiment [16] was inactive. Moreover, the concentration at half-maximal activity (AC50) in experiment [10] was 32.1 µM (active).

On to `Cc1nn(-c2cc(NS(C)(=O)=O)c(Cl)cc2Cl)c(=O)n1C(F)F`, for which the result in experiment [1], in experiment [2], in [3], in experiment [4], in experiment [17] and in [5] was inactive. Moreover, the compound was classed as inactive (in experiment [6]; in experiment [7]; in the experiment with HGF (gene 3082); in experiment [9]; in [10]; in [11]). Also, the compound was called inactive in experiment [12], in experiment [13], in experiment [14], in experiment [15] and in experiment [16].

Regarding `O=c1ccc(=O)[nH][nH]1`, the call in experiment [1], in experiment [2], in [3], in experiment [4], in [5] and in experiment [6] was inactive. Besides, the result (in [7]; with HGF (gene 3082); in experiment [8]; in experiment [9]; in experiment [10]; in experiment [11]) was inactive. Besides, the outcome in [12], in experiment [13], in experiment [14], in [15] and in experiment [16] was inactive.
